# Reference: the supplement of paper PMC7411640
# Structures can show the parent of a compound that is named as a salt.
# Test system: MDA-MB-468
# Assay: phospho-S6 immunofluorescence (DAPI-normalised), per-plate z-score; higher = higher phospho-S6 signal (less pathway suppression)
# Conditions: co-treatment: GDC0941 450 nM; 24 h
# Protocol: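 GPCR-targeted compound library (MedChemExpress HY-L006) tested on MDA-MB-468 PTEN-null TNBC cells in 384-well plates at 0.1, 1 or 10 uM, combined with vehicle, GDC0941 450 nM or lapatinib 1 uM, for 24 h. Phospho-S6 (S240/244) immunofluorescence normalised to DAPI and expressed as a per-plate z-score; values are the mean of biological triplicates.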
row,Structure (SMILES),phospho-S6 immunofluorescence (z-score)
1,CCN(CCCc1ccccc1)CCCc1ccccc1 [Alverine (citrate)] (compound 10 µM),-0.52
2,N#Cc1cc(NC(=O)C(=O)O)c(Cl)c(NC(=O)C(=O)O)c1 [Lodoxamide] (compound 10 µM),0.92
3,CCCN(CCc1cccs1)C1CCc2c(O)cccc2C1 (racemic) [rac-Rotigotine (Hydrochloride)] (compound 10 µM),-0.62
4,OC(CCN1CCCCC1)(c1ccccc1)C1CCCCC1 (stereo not given) [Trihexyphenidyl (hydrochloride)] (compound 10 µM),-0.3
5,C[C@@H](NCCCc1cccc(C(F)(F)F)c1)c1cccc2ccccc12 [Cinacalcet (hydrochloride)] (compound 10 µM),-5.88
6,CC(C[N+](C)(C)C)OC(N)=O (stereo not given) [Bethanechol (chloride)] (compound 10 µM),0.67
7,COCCc1ccc(OCC(O)CNC(C)C)cc1 (stereo not given) [Metoprolol (Succinate)] (compound 10 µM),0.44
8,c1ccc2c(c1)OCC(CN1CCCCC1)O2 (stereo not given) [Piperoxan (hydrochloride)] (compound 10 µM),0.28
9,c1cc(CN2CCCNCCNCCCNCC2)ccc1CN1CCCNCCNCCCNCC1 [Plerixafor] (compound 10 µM),-0.31
10,C[C@@H](O[C@H]1OCCN(Cc2nn(P(=O)(O)O)c(=O)[nH]2)[C@H]1c1ccc(F)cc1)c1cc(C(F)(F)F)cc(C(F)(F)F)c1 [Fosaprepitant (dimeglumine)] (compound 10 µM),-2.28
